Experimental findings from ChEMBL document CHEMBL1961873, “Compounds: GSK PKIS; Assays: Nanosyn kinase panel” (2012) are described below.

For experiment [1], the system named is Proto-oncogene tyrosine-protein kinase receptor Ret (Homo sapiens), P07949 [Y791F]. Particulars: at 1 µM.
The target in experiment [2] is Macrophage-stimulating protein receptor (Homo sapiens) (UniProt Q04912). Particulars: at 0.1 µM.
For experiment [3] the target is unchanged. The note with it: at 1 µM.
The target of experiment [4] is Proto-oncogene tyrosine-protein kinase ROS (Homo sapiens) (UniProt P08922). Particulars: at 0.1 µM.
Experiment [5] has the same target. Particulars: at 1 µM.
Experiment [6] has as its target Proto-oncogene tyrosine-protein kinase Src (Homo sapiens) (UniProt P12931). Particulars: at 0.1 µM.
The target is the same in experiment [7]. The note with it: at 1 µM.
Experiment [8] deals with Tyrosine-protein kinase Srms (Homo sapiens) (UniProt Q9H3Y6). The note with it: at 0.1 µM.
Chain of Tyrosine-protein kinase Srms (Homo sapiens) (Q9H3Y6 whole entry): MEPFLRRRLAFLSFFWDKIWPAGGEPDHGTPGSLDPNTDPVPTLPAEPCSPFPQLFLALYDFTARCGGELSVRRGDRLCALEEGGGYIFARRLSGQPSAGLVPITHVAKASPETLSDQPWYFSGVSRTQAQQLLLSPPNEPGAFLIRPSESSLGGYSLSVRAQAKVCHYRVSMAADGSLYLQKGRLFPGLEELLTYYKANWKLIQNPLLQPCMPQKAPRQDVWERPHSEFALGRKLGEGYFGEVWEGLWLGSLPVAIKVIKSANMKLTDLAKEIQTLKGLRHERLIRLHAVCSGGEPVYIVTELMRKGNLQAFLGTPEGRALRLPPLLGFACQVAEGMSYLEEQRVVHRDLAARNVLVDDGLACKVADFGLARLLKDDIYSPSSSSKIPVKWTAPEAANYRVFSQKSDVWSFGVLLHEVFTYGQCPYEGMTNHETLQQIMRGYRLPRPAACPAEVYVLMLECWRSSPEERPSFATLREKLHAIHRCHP
The target is the same in experiment [9]. The note with it: at 1 µM.
The target in experiment [10] is Tyrosine-protein kinase SYK (Homo sapiens) (UniProt P43405). The note with it: at 0.1 µM.
For experiment [11] the target is unchanged. Particulars: at 1 µM.
Experiment [12] deals with T1, Tyrosine-protein kinase Tec (Homo sapiens) (UniProt P42680).
T1 sequence (whole entry): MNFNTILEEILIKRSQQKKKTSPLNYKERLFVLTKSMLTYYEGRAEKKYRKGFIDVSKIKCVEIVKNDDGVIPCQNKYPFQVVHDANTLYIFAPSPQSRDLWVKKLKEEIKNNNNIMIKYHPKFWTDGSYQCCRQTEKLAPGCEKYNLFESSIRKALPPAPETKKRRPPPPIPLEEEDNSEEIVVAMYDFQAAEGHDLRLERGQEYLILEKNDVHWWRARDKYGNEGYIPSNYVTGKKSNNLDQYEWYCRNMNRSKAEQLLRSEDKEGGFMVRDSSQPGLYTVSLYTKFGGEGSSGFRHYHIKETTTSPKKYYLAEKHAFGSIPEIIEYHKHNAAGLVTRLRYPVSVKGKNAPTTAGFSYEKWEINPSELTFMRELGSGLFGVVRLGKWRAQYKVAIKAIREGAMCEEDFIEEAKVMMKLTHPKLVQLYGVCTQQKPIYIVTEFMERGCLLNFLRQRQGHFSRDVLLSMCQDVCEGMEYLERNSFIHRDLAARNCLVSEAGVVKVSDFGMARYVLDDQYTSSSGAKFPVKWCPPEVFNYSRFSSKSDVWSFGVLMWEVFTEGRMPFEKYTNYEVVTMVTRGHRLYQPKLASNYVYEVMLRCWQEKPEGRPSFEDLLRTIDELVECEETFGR
Particulars: at 0.1 µM.

For experiment [13], the target named is T1, Tyrosine-protein kinase Tec (Homo sapiens). The note with it: at 1 µM.
For experiment [14], the target named is Angiopoietin-1 receptor (Homo sapiens) (UniProt Q02763). The note with it: at 0.1 µM.
Experiment [15] shares this target. Particulars: at 1 µM.
In experiment [16] the target is T2, Non-receptor tyrosine-protein kinase TNK1 (Homo sapiens) (UniProt Q13470).
T2 sequence (whole entry): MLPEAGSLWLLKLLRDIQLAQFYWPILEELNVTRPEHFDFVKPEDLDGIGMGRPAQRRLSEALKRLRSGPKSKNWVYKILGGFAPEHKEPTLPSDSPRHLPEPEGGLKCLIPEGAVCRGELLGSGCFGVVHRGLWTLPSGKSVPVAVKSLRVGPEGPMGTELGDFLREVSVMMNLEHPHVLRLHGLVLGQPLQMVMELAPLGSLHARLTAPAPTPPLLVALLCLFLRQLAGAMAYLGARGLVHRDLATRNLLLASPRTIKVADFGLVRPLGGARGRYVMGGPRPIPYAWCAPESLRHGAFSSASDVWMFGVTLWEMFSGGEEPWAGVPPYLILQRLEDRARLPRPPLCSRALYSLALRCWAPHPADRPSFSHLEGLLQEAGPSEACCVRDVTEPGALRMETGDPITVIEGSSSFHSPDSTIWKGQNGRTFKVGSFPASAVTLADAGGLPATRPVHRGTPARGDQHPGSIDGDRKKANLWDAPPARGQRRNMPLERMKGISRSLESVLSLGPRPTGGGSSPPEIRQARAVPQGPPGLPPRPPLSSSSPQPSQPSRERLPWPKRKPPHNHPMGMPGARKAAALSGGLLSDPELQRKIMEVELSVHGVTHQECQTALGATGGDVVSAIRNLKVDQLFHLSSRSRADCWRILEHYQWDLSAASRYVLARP
Particulars: at 0.1 µM.

Experiment [17] addresses T2, Non-receptor tyrosine-protein kinase TNK1 (Homo sapiens). The note with it: at 1 µM.
Experiment [18] concerns the target Activated CDC42 kinase 1 (Homo sapiens) (UniProt Q07912). The note with it: at 0.1 µM.
The target is the same in experiment [19]. Particulars: at 1 µM.
Experiment [20] concerns the target High affinity nerve growth factor receptor (Homo sapiens) (UniProt P04629). The note with it: at 0.1 µM.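 Further: each value is a mean of replicate percent inhibition readings against TRKA kinase.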

Each structure is given as a SMILES string.

Chain of Macrophage-stimulating protein receptor (Homo sapiens) (Q04912 25-304 limits assumed): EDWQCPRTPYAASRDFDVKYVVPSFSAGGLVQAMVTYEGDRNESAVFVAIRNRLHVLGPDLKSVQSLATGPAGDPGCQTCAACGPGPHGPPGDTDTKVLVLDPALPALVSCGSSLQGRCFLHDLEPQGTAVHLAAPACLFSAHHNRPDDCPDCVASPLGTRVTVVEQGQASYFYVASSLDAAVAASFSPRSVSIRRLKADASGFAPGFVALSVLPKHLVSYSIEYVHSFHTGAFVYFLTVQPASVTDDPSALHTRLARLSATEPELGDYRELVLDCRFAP
Chain of Macrophage-stimulating protein receptor (Homo sapiens) (Q04912 310-1400 limits assumed): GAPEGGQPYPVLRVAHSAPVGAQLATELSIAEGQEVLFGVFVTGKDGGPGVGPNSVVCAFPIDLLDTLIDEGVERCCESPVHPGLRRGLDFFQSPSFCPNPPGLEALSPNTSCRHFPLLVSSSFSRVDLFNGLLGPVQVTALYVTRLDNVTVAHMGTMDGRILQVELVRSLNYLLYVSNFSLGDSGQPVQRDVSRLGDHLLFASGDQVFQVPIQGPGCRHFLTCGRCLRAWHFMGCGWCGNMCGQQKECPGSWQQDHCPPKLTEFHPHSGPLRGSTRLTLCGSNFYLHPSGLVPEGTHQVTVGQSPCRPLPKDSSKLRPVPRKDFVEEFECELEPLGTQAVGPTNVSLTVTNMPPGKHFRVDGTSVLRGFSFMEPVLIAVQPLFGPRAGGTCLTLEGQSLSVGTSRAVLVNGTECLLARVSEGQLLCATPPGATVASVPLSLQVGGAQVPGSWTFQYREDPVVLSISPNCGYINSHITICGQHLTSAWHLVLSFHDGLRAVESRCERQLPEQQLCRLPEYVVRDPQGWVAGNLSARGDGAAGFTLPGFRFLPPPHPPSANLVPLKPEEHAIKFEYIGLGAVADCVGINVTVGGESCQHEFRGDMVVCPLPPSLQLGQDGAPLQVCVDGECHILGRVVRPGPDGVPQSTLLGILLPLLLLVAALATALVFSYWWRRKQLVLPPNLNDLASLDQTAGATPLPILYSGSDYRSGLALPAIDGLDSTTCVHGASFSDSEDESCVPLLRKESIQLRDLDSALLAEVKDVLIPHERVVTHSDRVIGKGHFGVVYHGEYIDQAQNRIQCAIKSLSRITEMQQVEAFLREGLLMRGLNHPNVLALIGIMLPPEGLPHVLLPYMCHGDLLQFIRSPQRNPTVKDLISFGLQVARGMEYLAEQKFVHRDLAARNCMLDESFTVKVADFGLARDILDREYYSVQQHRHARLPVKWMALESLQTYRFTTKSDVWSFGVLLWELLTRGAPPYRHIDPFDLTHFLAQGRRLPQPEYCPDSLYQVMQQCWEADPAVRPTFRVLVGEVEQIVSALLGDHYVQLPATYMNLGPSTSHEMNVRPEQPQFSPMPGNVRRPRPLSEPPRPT
Chain of Proto-oncogene tyrosine-protein kinase receptor Ret (Homo sapiens), P07949 [Y791F] (P07949 whole entry Y791F): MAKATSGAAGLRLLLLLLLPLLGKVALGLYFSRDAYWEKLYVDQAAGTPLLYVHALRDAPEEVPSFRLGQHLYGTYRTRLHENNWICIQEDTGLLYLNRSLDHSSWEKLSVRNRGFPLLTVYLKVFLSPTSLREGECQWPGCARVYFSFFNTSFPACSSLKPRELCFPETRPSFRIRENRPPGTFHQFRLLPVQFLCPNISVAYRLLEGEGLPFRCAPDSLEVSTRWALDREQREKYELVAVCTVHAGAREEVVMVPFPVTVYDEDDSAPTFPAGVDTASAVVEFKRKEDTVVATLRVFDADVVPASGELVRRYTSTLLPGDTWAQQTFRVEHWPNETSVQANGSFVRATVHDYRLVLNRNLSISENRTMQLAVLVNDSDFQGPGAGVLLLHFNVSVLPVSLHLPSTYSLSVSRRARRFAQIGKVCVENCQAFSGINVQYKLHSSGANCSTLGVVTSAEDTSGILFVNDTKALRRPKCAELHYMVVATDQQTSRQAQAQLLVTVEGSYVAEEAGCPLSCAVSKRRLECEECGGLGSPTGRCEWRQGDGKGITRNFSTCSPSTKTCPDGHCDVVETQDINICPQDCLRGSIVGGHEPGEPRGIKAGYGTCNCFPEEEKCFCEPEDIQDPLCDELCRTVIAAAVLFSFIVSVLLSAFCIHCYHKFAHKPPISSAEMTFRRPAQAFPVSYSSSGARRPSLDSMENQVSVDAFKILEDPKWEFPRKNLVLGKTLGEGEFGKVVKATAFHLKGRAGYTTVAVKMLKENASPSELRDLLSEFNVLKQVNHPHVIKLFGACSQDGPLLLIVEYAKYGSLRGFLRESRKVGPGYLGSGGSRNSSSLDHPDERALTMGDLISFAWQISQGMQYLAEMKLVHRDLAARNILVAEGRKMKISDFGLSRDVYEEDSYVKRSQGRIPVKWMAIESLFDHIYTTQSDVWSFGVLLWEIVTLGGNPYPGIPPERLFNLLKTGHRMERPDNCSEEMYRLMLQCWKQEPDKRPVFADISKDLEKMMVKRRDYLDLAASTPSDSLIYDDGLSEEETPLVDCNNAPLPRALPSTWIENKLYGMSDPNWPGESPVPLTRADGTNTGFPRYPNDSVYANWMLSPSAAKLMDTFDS
Chain of Activated CDC42 kinase 1 (Homo sapiens) (Q07912 whole entry, looked up): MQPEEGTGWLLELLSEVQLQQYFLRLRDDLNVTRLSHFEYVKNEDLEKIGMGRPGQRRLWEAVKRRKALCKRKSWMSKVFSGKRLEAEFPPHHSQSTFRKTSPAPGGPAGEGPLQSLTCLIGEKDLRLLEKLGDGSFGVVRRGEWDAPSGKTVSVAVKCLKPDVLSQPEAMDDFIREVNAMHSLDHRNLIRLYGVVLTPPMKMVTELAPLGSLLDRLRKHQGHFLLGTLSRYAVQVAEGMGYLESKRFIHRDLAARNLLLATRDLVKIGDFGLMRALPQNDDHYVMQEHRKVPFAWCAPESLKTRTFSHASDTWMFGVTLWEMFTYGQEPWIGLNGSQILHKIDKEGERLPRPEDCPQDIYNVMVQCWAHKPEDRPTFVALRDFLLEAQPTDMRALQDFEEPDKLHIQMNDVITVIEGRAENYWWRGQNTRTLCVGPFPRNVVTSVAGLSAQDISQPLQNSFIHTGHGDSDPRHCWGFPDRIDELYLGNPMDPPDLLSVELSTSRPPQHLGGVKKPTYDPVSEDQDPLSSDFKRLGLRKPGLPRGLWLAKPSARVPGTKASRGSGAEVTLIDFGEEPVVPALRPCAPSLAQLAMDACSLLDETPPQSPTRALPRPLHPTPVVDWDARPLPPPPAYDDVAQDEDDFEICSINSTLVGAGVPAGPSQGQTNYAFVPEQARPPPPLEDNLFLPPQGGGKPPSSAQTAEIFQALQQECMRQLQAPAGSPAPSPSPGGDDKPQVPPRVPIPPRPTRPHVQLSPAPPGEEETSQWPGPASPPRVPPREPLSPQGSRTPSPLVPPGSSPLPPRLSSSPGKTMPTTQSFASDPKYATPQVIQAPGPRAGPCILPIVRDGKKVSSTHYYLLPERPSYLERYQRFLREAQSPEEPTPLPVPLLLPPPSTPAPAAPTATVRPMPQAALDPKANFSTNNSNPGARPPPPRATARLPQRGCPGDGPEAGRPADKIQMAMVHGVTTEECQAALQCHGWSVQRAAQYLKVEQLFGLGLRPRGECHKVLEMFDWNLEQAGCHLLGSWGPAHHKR
Chain of Proto-oncogene tyrosine-protein kinase Src (Homo sapiens) (P12931 2-536 limits assumed): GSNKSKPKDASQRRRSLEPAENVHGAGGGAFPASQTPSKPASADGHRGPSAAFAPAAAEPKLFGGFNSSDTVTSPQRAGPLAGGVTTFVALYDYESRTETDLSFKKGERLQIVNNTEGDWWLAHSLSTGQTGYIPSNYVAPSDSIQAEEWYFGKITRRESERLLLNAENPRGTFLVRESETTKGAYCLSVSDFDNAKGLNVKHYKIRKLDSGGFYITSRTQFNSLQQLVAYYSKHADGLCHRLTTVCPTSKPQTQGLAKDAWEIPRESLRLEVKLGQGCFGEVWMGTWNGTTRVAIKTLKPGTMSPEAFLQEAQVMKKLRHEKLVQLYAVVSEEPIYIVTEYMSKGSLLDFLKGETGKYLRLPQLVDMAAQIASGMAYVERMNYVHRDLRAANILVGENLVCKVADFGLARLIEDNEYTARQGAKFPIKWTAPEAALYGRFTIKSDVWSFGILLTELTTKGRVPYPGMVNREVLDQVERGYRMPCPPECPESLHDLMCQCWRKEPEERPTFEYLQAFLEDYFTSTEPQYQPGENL

Turning to `Fc1cccc(COc2ccc(Nc3ncnc4cc(-c5ccc[nH]5)sc34)cc2Cl)c1`, the inhibition in [1] was 15.8%; in experiment [2], 4.56%; in [3], 4.33%; in [4], 9.9%; in experiment [5], 12.1%; in [6] it was 3.22%. Besides, the inhibition in [7] was 6.79%; in experiment [8], -0.83%; in [9], 1.08%; in experiment [10] it was 1.5%; in experiment [11], 2.33%; in experiment [12] it was -0.22%. The inhibition in experiment [13] worked out at 3.69%; in experiment [14] it was 2.27%; in experiment [15], 8.54%; in [16] it was 1.22%; in [17], 1.7%; in [18] it was 0.28%. For the same compound, the inhibition in experiment [19] was determined as 0.88%; in [20] it was 2.39%.

As to `COc1cccc(-n2ncc3c(N/N=C/c4cccc(F)c4)ncnc32)c1`, the inhibition in experiment [1] came out at 19.5%; in experiment [2] it was 7.02%; in [3], 24.4%; in [4], 3.12%; in [5] it was 10.6%; in experiment [6], 0.4%. The inhibition in experiment [7] was 57.2%; in [8] it was -0.72%; in experiment [9], 2.55%; in experiment [10] it was 9.4%; in [11], -0.87%; in experiment [12], -1.33%. Moreover, the inhibition amounted to 2.09% in [13]; 1.49% in experiment [14]; 9% in [15]; 2.13% in [16]; 2.44% in [17]; 0.24% in [18]. The inhibition in experiment [19] worked out at 0.25%; in experiment [20] it was 3.27%.

In the case of `Nc1ncnc2occ(-c3ccc(NC(=O)Nc4cc(C(F)(F)F)cc(C(F)(F)F)c4)cc3)c12`, the inhibition was 75.6% in [1]; -3.85% in [2]; 7.91% in experiment [3]; 1.98% in experiment [4]; 15.9% in experiment [5]; -4.73% in experiment [6]. For the same compound, the inhibition is 24.4% in experiment [7]; -0.11% in experiment [8]; -0.05% in experiment [9]; -5.69% in experiment [10]; -6.95% in experiment [11]; 3.65% in experiment [12]. The inhibition in [13] turned out to be 6.33%; in experiment [14], 29.1%; in [15] it was 77.5%; in [16] it was 4.85%; in experiment [17], 33.8%; in experiment [18], 1.04%. The inhibition in experiment [19] came to 1.13%; in experiment [20] it was 37.1%.

With `NS(=O)(=O)c1ccc(N/N=C2\C(=O)Nc3ccc(C(=O)NCCc4c[nH]cn4)cc32)cc1`, the inhibition in [1] was 63.7%; in [2], 0.68%; in experiment [3], 6%; in experiment [4], 10.9%; in experiment [5], 18.1%; in experiment [6], -1.33%. Besides, the inhibition was 33% in [7]; -0.78% in experiment [8]; 1.4% in [9]; -4.27% in [10]; -0.45% in experiment [11]; 5.46% in experiment [12]. For the same compound, the inhibition in experiment [13] was found to be 12.1%; in experiment [14], 1.64%; in experiment [15] it was 3.16%; in experiment [16], 1.59%; in [17], 10.1%; in [18], 1.35%. Besides, the inhibition in experiment [19] is 2.72%; in experiment [20] it was 5.55%.

Regarding `CCn1c(-c2nonc2N)nc2cncc(C(=O)N3CCNCC3)c21`, the inhibition in experiment [1] was determined as 5.78%; in experiment [2], 3.02%; in [3] it was 4.33%; in experiment [4] it was 7.86%; in experiment [5], 7.97%; in [6], 14.1%. The inhibition in [7] is 16.4%; in experiment [8], -3.72%; in experiment [9] it was -2.89%; in experiment [10] it was -1.71%; in [11], 3.25%; in experiment [12], 7.87%. In addition, the inhibition in experiment [13] is 7.17%; in experiment [14], 6.61%; in experiment [15] it was 5.14%; in experiment [16], 3.89%; in experiment [17], 5.69%; in experiment [18], 1.51%. Also, the inhibition in experiment [19] came out at 1.52%; in experiment [20], 1.71%.

On to `Cc1ccc(C(=O)NC2CCCCC2)cc1-c1ccc(C(=O)NCC2CC2)cc1`, for which the inhibition in experiment [1] is 23%; in experiment [2], -5.44%; in experiment [3], 3.46%; in [4], 6.22%; in [5] it was 7.1%; in [6] it was 0.23%. Also, the inhibition is 4.58% in experiment [7]; 2.6% in [8]; 0.74% in experiment [9]; -0.6% in [10]; 0.52% in experiment [11]; 4.18% in experiment [12]. Further, the inhibition in experiment [13] was 5.66%; in [14], 1.79%; in [15], 4.17%; in experiment [16], 0.56%; in [17], -2.52%; in [18] it was 2.3%. In addition, the values for the inhibition in [19] and in experiment [20] were 4.5% and 2.3%, respectively.
